Assay [1] has as its target T1, Aspartate--tRNA(Asp/Asn) ligase (Mycobacterium tuberculosis (strain ATCC 25618 / H37Rv)) (UniProt P9WFW3). Note: in the data most compounds retested in dose-response had high values.
T1 sequence (whole entry): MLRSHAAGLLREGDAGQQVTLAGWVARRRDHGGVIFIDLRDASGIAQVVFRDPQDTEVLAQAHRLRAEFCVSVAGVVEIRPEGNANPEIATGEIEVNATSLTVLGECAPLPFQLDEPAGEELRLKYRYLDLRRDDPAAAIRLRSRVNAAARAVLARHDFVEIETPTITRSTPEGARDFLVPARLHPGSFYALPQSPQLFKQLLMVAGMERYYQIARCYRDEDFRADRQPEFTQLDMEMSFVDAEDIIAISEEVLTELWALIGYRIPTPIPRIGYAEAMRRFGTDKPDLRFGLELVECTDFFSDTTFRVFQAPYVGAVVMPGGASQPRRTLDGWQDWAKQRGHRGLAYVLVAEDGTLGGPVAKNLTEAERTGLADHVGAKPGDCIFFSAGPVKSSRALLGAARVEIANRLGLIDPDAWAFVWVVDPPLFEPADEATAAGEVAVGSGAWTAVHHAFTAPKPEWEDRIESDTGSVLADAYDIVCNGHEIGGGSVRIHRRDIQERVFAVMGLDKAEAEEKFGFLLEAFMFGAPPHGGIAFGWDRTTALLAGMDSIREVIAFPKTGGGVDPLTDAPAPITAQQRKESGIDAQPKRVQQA
Nature of the assay: Assay for Asp RNA synthetase-1 from Mycobacterium tuberculosis. The class given is functional. Further details: scale not given: direction of the effect not stated beside the values. The settings on record: 30 µM.

Assay [2] addresses Shiga toxin 2 (Escherichia coli O157:H7) (UniProt P09385+P09386). Nature of the assay: E. coli 0.157:H7 Shiga Toxin SOP - stx2 screening assay. The class given is functional. Further details: scale not given: direction of the effect not stated beside the values. The following applies: 30 µM.

As to `COc1ccccc1-c1noc(CN2CCCC2Cn2cccn2)n1` (configuration not stated), the Percent Effect in assay [1] is -7.54%; in assay [2], 21.6%.
For `CC(C)c1n[nH]c(C(=O)Nc2cc[nH]n2)c1Br`, in that order: -4.43% and 13.3%.
On the same counts, the results for `CN(C)C1CCN(C(=O)c2ccc(Cn3ccccc3=O)o2)CC1` are 1.63% and -10.4%.
On the same counts, the results for `CC(COc1ccccc1)NCc1nc(-c2cccnc2)no1` (configuration not stated) are -2.31% and 1.39%.
Turning to `Cn1ncc2c(=O)[nH]c(CN(Cc3cccc(F)c3)C3CC3)nc21`, the Percent Effect is -6.19% in assay [1] and 3.9% in assay [2].
For `CC(C)(O)CN1CCN(C(=O)c2cccnc2O)CC1`, in that order: -6.95% and 9.08%.
On the same counts, the results for `CCn1cc(CN2CCCn3nc(CNC(=O)C4CCC4)cc3C2)cn1` are 4.07% and -31%.
For `CCOc1ccccc1-c1noc(CN2CC(n3cccn3)C2)n1`, in that order: 0.259% and 34.8%.
Take `COCCN1CCCN(C(=O)NC(C)Cn2cccn2)CC1` (configuration not stated): the Percent Effect is 1.3% in assay [1] and -9.78% in assay [2].
As to `Cc1cccc(CN2CCC3(CCN(c4ccccn4)C3)C2=O)c1` (configuration not stated), the Percent Effect in assay [1] is 0.319%; in assay [2] it was -2.5%.
As to `COc1cccc(OC)c1C(=O)N1CCN(c2ccccc2F)CC1`, the Percent Effect in assay [1] came out at 1.49%; in assay [2], 35.2%.
On the same counts, the results for `O=C(CCNc1ncccn1)N1CCCC(n2ccnc2)C1` (configuration not stated) are 1.03% and -9.67%.
For `Cc1ccccc1CN1CCC2(COCc3cnc(N(C)C)nc32)C1` (configuration not stated), in that order: -3.4% and -15.8%.
On the same counts, the results for `NC(=O)C1CCN(CCc2ccc(NC(=O)C3CCC3)cc2)CC1` are 3.99% and -2.25%.
With `O=C(NCc1ccco1)c1nn(C2CCS(=O)(=O)C2)c2c1CCCC2` (configuration not stated), the Percent Effect in assay [1] was -2.28%; in assay [2], 8.96%.
In the case of `Cc1nccn1CC1CCCN1S(=O)(=O)Cc1ccccc1` (configuration not stated), the Percent Effect in assay [1] was -1.4%; in assay [2], 4.42%.
As for `O=C(CCCc1nnc(-c2ccccc2)o1)N1CCN(CCO)CC1`, the Percent Effect in assay [1] is 2.54%; in assay [2], -26.3%.
As for `O=C(c1cc(F)ccc1F)C1CCN(C(=O)c2ccccn2)CC1`, the Percent Effect was -3.52% in assay [1] and 18.1% in assay [2].
On the same counts, the results for `CNS(=O)(=O)c1ccc(C(=O)NC2CCOc3ccccc32)o1` (configuration not stated) are -4.13% and 5.97%.
On the same counts, the results for `CC(C)c1ncc(CN2CCCC(CO)C2)cn1` (configuration not stated) are 0.491% and 5.71%.
On the same counts, the results for `Cc1cc(C)n(C2CN(Cc3noc(-c4ccccc4)n3)C2)n1` are 4.04% and -51.5%.
Regarding `CCOC(=O)NC(C(=O)NCc1ccc(N2CCCCC2)nc1)C(C)C` (configuration not stated), the Percent Effect is -3.06% in assay [1] and 21.9% in assay [2].
On the same counts, the results for `CN(C)C(=O)CN1C[C@@H]2CC[C@H](C1)N(Cc1cc(F)ccc1F)C2` are -0.16% and -37.1%.
As to `Cc1nnc(NCc2ccccc2Cl)c(C#N)c1C`, the figures for the Percent Effect in assay [1] and in assay [2] were 16.3% and 10.3%, respectively.
`O=C(NC1CC(=O)N(Cc2cccc(F)c2)C1)c1ccncc1` (configuration not stated): the Percent Effect is 0.413% in assay [1] and -9.17% in assay [2].
For `Cc1nc(CN2CCCC2c2c(C)nn(C)c2Cl)no1` (configuration not stated), the figures for the Percent Effect in assay [1] and in assay [2] were -3.26% and 18.6%, respectively.
On the same counts, the results for `Cc1nc(CNCC2CCCN2c2cccnn2)no1` (configuration not stated) are -2.08% and -15.8%.
For `CCc1nccn1C1CCCN(C(=O)Cc2n[nH]c3ccccc23)C1` (configuration not stated), the Percent Effect stood at 0.83% in assay [1] and 13.1% in assay [2].
With `Cc1ccc(C(=O)N(C)Cc2cscn2)c(=O)[nH]1`, the Percent Effect is 0.749% in assay [1] and 8.36% in assay [2].
In the case of `COCCN1C[C@@H]2CCCO[C@@H]2[C@H](NC(=O)c2cnccn2)C1`, the Percent Effect in assay [1] is 3.03%; in assay [2], -9.33%.
On the same counts, the results for `Cc1cc(C(=O)N2CCN(C(=O)Cc3ccccn3)CC2)c(C)s1` are 2.55% and 7.06%.
Consider `O=C(CCN1CCOC(Cn2cccn2)C1)NC1CCCC1` (configuration not stated), for which the Percent Effect in assay [1] was -1.67%; in assay [2], -51.9%.
On the same counts, the results for `Cc1nn(-c2ccccc2)cc1C(=O)N1CCCC(n2cccn2)C1` (configuration not stated) are -5.22% and -27.4%.
For `CCN(C(=O)COC)C(c1cccnc1)c1ccc2c(c1)CCO2` (configuration not stated), in that order: 2.07% and -29.4%.
For `CCn1ncc2c1C(COC)CN(Cc1ccsc1)C2` (configuration not stated), in that order: -1.74% and -2.67%.
For the compound `Cc1cnn(CC2CN(Cc3nc4ccccc4nc3C)CCO2)c1` (configuration not stated), the figures for the Percent Effect in assay [1] and in assay [2] were -3.52% and -0.0617%, respectively.
For `O=C(Nc1cccnc1)[C@H]1C[C@H]2OCC[C@H]2N(C(=O)c2ccsc2)C1`, in that order: 4.71% and -27.5%.
For `CCn1nc2c(cc1=O)CN(CC(=O)Nc1nc(C)c(C)s1)CC2`, in that order: 3.7% and -30.8%.
Turning to `Cc1cc(F)ccc1CNCCn1cccn1`, the figures for the Percent Effect in assay [1] and in assay [2] were -3.06% and 13%, respectively.
For `O=C(c1cc(Cl)c2c(c1)OCO2)N1CCN(c2ccccn2)CC1`, in that order: -0.949% and 18.3%.
`CCn1c(C)nnc1CN(C)C1CCN(Cc2nccn2C)C1` (configuration not stated): the Percent Effect in assay [1] was 1.34%; in assay [2], -37.8%.
For the compound `Cc1c[nH]nc1C1CCN(S(=O)(=O)N(C)C)CC1`, the Percent Effect was 2.31% in assay [1] and -2.83% in assay [2].
For `CC(O)CN1CCN(C(=O)c2cc3ccccc3c(=O)[nH]2)CC1` (configuration not stated), in that order: 0.869% and -10.8%.
As for `Cc1cc(-c2cnc(NCc3cccnc3)nc2C(C)(C)C)on1`, the Percent Effect in assay [1] stood at 2.07%; in assay [2] it was 2.89%.
For `O=C(Nc1ccccc1)c1nn(C2CCS(=O)(=O)C2)c2c1CCCC2` (configuration not stated), in that order: 0.629% and 4.6%.
Take `CCc1cc(C(=O)N2CCC(Nc3ccc(C)nn3)CC2)sc1C`: the values for the Percent Effect in assay [1] and in assay [2] were -2.1% and -27.9%, respectively.
`Cc1ccc2cc(C3(O)CCN(C(=O)CN4CCCC4)CC3)ccc2n1`: the Percent Effect in assay [1] was 1.48%; in assay [2] it was -47.1%.
`COCCCNC(=O)CCn1nc(C)c2ccccc21`: the Percent Effect was -2.88% in assay [1] and -11.5% in assay [2].
As to `CN(C)c1cc(CNC(=O)c2cn(-c3ccc(F)cc3)nn2)ccn1`, the figures for the Percent Effect in assay [1] and in assay [2] were 1.09% and 6.86%, respectively.
On to `CC(C)C(C(=O)N1CCCN(Cc2cnn(C)c2)CC1)n1cncn1` (configuration not stated), for which the Percent Effect was -1.93% in assay [1] and -40.5% in assay [2].
On the same counts, the results for `CN(C)c1cc(C(=O)N2CCCC(n3cccn3)C2)ccn1` (configuration not stated) are -2.86% and -7.48%.

These data come from ChEMBL document CHEMBL3988442, “University of Dundee, Small-Polar-MMV Screening Library” (2021).
